Measurements from publication PMC4336329 (PLoS ONE, 2015).
In all, about 310,000 compounds went through this assay and about 14,000 (4.5%) showed an effect of 50% or more. Effects have a minus sign here. Shown is part of a subset that was picked to be rich in strong results.

Target: human ether-à-go-go-related gene (hERG) potassium channel (human, UniProt Q12809)
Assay: primary screen, population patch clamp on CHO cells stably expressing hERG; higher = less effect of the substance
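Further: peak tail current of the secondary pulse compared with the same well before compound.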

Sequence of human ether-à-go-go-related gene (hERG) potassium channel (Q12809 whole entry, looked up): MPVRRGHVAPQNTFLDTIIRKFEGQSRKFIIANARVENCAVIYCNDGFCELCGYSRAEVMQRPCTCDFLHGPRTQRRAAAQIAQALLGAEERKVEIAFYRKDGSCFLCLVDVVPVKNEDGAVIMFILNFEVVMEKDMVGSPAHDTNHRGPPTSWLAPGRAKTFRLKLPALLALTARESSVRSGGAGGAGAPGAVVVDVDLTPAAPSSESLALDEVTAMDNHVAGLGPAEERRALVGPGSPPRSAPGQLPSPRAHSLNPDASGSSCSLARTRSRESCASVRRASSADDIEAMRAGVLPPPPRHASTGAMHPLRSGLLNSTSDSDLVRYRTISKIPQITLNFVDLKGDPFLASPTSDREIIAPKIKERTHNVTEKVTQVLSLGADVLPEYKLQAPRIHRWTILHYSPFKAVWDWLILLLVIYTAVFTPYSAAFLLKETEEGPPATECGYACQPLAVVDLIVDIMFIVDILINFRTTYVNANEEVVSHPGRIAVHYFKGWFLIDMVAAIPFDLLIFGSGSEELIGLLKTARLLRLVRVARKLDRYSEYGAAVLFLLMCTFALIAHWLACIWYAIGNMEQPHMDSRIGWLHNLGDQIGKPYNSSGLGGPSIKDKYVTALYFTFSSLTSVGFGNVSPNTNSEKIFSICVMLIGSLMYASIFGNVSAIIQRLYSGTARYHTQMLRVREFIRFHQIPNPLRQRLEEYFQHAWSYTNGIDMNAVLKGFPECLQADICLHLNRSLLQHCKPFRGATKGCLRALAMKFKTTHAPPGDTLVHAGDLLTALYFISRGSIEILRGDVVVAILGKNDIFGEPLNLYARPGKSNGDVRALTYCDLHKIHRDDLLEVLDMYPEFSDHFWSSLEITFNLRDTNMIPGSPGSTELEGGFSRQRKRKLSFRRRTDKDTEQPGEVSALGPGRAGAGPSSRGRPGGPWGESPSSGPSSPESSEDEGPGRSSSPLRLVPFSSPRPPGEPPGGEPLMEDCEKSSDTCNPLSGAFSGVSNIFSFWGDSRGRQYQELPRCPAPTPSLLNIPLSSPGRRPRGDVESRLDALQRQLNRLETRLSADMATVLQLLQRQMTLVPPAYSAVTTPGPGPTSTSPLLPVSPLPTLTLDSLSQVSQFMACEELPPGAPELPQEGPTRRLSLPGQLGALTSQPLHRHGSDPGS

Row | SMILES | hERG current change (%, negative = inhibition) at 10uM [%]
1 | Cc1oc(-c2ccccc2)nc1CS(=O)CC(=O)NC1CCCCCC1 (centres unmarked) | -11.5
2 | Cc1ccc(S(=O)(=O)N2CCN(C(=O)n3ccnc3)CC2)cc1 | -5.76
3 | CN(C)CCNc1ncnc2ccccc12.Cl | 7.66
4 | Cc1cc(C)n2nc3nc(N4CCCC4)nc(-c4ccccc4)c3c2n1 | 7.37
5 | CCc1ccc2[nH]c(=O)c(CN(CCN(CC)CC)C(=S)NCc3ccco3)cc2c1 | -67.9
6 | CC(C)(CC(=O)O)CC(=O)Nc1ccc2c(c1)ncn2CCc1ccccc1 | 15.8
7 | Cn1c(/C=C/c2ccc([N+](=O)[O-])o2)nc2ccccc2c1=O | -24.2
8 | COc1ccc(C(O)Cn2c(=N)n(CCCN(C)C)c3ccccc32)cc1.Cl (centres unmarked) | -13
9 | O=C(CN1CCCCC1)N=Nc1c(O)[nH]c2ccccc12 | 4.68
10 | Cc1ccccc1-n1nnnc1SC(C)C(=O)Nc1ccc(N2CCN(C)CC2)cc1 (centres unmarked) | -25.4
11 | CCc1ccc(-c2nc(CSCC(=O)N3CCN(c4ccccn4)CC3)c(C)o2)cc1 | -50.7
12 | CC(C)C(NC(=O)c1ccc(F)cc1)C(=O)Nc1cccnc1 (centres unmarked) | 0.585
13 | CCc1cc2c(=O)n(CC(=O)NC3CCCCC3)cnc2s1 | 4.86
14 | COc1ccc(S(=O)(=O)N2CCN(Cc3cc(=O)n4ccccc4n3)CC2)cc1 | -31.4
15 | O=C1OC(CC(=O)N(Cc2nnc(-c3ccc(Cl)cc3)o2)C2CC2)c2ccccc21 (centres unmarked) | -67.8
16 | COC(=O)c1c(NC(=O)C(C)(C)C)sc2c1CCN(Cc1ccccc1)C2.Cl | -34.7
17 | O=S(=O)(NCC(c1cccnc1)N1CCN(c2ccc(F)cc2)CC1)c1cc(F)ccc1F (centres unmarked) | -65.8
18 | O=C(c1ccco1)N1CCN(Cc2cc(=O)c(OCc3ccccc3)co2)CC1 | -25.5
19 | Cc1ccccc1-n1nc(C(=O)c2cccs2)cc(-c2nc3ccccc3[nH]2)c1=N | -1.9
20 | CC(OC(=O)c1cc(S(=O)(=O)N2CCOCC2)ccc1Br)C(=O)N1CCOCC1 (centres unmarked) | -12
21 | Cc1cc(N2CCCCC2)n2nc(C)c(-c3ccccc3)c2n1 | 13.3
22 | O=C(CCNC(=O)c1ccc([N+](=O)[O-])cc1)Nc1ccc(N2CCOCC2)cc1N1CCOCC1 | -4.63

Row | SMILES | hERG current change (%, negative = inhibition) at 10uM [%]
23 | CCCC(=O)NC1CCCc2c1cnn2-c1ccc(C)c(C)c1 (centres unmarked) | -72
24 | CN(C)S(=O)(=O)c1ccc(Cl)c(NC(=O)COC(=O)/C=C/c2ccc3ccccc3n2)c1 | 1.53
25 | Cc1cccc(N2N=C(C(=O)Nc3ccc(Cl)c(S(=O)(=O)N4CCOCC4)c3)CCC2=O)c1 | -52.4
26 | COc1ccccc1C(=O)C1CCCN(C(=O)Nc2ccccc2F)C1 (centres unmarked) | 37.3
27 | O=C(NCCCN1CCc2ccccc2C1)C1CCN(c2nnc(-n3cccc3)s2)CC1 | -55.6
28 | CN(C)c1ccc(C2CC(=O)NC3=C2C(=O)CC(C)(C)C3)cc1 (centres unmarked) | 1.9
29 | COc1ccc(-c2cn(Cc3ccc([N+](=O)[O-])cc3)nn2)cc1 | -9.43
30 | O=C(NCc1ccccc1)C1=C[C@H](c2coc3ccccc3c2=O)C[C@H](OCc2ccc(CO)cc2)O1 | -38.1
31 | CCOC(=O)C1=C(N)Oc2ccc3ccccc3c2C1c1cccnc1 (centres unmarked) | 0.98
32 | CCN(CC)S(=O)(=O)c1ccc(OC)c(NC(=O)Cn2cnc3c2c(=O)n(C)c(=O)n3C)c1 | -41.3
33 | CSc1sc(C(=O)N(C)C)cc1S(=O)(=O)C(C)C | 1.94
34 | Cl.NS(=O)(=O)c1ccc(CCNCc2cc(Br)ccc2OCc2ccccc2)cc1 | -71.8
35 | Cc1ccc(N2CC(C(=O)NCc3n[nH]c(=O)c4ccccc34)CC2=O)cc1C (centres unmarked) | -13.5
36 | CC(CN1CCC(n2nccc2NC(=O)C2CCCC2)CC1)c1ccccc1 (centres unmarked) | -24
37 | Cc1ccccc1-n1nnnc1SCC(=O)Nc1ccc(N2CCN(C)CC2)cc1 | -35.8
38 | COc1cccc(S(=O)(=O)Nc2ccc(C(=O)NCc3ccco3)cc2)c1 | 3.01
39 | CN(C)CC(CCCCC(CN(C)C)C(=O)c1ccccc1)C(=O)c1ccccc1 (centres unmarked) | 9.78
40 | O=c1oc2c3c4c(cc2c2c1CCC2)OCCN4CCC3 | -0.13
41 | CC(C)NC(=O)c1sc2nc3c(c(-c4cccs4)c2c1N)CN(C)CC3 | -25.8
42 | O=c1[nH]c(C2CCN(S(=O)(=O)c3ccc(C(F)(F)F)cc3)CC2)nc2c1nnn2Cc1ccccc1 | 8.98
43 | CC(CCc1ccccc1)NC(=O)c1ccc(-n2cncn2)c([N+](=O)[O-])c1 (centres unmarked) | -70.9
44 | Cl.c1ccc(CNc2nc3ccccc3n2CCN2CCOCC2)nc1 | -15.5
